Publication PMC11006913
Changes are numbered by the printed parent chain.

How the values were obtained:
Test in all cases: PBM; 200 nM protein, PBS
Conditions in all cases: dsDNA, one strand shown
[1] = biological target: NKX2-5 (Homo sapiens, UniProt P52952 125-210, R139K)
[2] = biological target: T1, NKX2-4 (Homo sapiens, UniProt Q9H2Z4 175-261, P217L)
T1 sequence: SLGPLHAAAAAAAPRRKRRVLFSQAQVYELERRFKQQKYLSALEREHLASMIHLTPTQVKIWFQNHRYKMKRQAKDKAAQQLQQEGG

[3] = biological target: T2, NKX2-4 (Homo sapiens, UniProt Q9H2Z4 175-261, T231S)
T2 sequence: T1 sequence with L43P, T57S

[4] = biological target: T3, NKX2-4 (Homo sapiens, UniProt Q9H2Z4 175-261)
T3 sequence: T1 sequence with L43P

[5] = biological target: T4, NKX2-6 (Homo sapiens, UniProt A6NCS4 118-204, R150C)
T4 sequence: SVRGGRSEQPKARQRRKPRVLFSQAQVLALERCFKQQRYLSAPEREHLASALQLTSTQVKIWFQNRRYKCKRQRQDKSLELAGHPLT

[6] = biological target: T5, NKX2-6 (Homo sapiens, UniProt A6NCS4 118-204)
T5 sequence: T4 sequence with C33R

[7] = biological target: T6, NKX2-4 (Homo sapiens, UniProt Q9H2Z4 175-261, R246Q)
T6 sequence: T1 sequence with L43P, R72Q

[8] = biological target: T7, NKX2-6 (Homo sapiens, UniProt A6NCS4 118-204, F151L)
T7 sequence: T4 sequence with C33R, F34L

[9] = biological target: NKX2-5 (Homo sapiens, UniProt P52952 125-210)
Chain of NKX2-5 (Homo sapiens, UniProt P52952 125-210) (P52952 125-210): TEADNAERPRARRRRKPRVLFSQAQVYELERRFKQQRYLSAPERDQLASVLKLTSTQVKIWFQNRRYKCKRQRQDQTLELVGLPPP

[10] = biological target: NKX3-2 (Homo sapiens, UniProt P78367 192-278, P234S)
Chain of NKX3-2 (Homo sapiens, UniProt P78367 192-278, P234S) (P78367 192-278 P234S): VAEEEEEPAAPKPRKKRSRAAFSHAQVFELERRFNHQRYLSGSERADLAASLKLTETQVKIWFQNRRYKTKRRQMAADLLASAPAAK

[11] = biological target: NKX3-2 (Homo sapiens, UniProt P78367 192-278)
Chain of NKX3-2 (Homo sapiens, UniProt P78367 192-278) (P78367 192-278): as the sequence (P78367 192-278 P234S) above, with S43P counted along it

Chain of NKX2-5 (Homo sapiens, UniProt P52952 125-210, R139K) (P52952 125-210 R139K): as the sequence (P52952 125-210) above, with R15K counted along it

Sequence | binding signal [1] | binding signal [2] | binding signal [3] | binding signal [4] | binding signal [5] | binding signal [6] | binding signal [7] | binding signal [8] | binding signal [9] | binding signal [10] | binding signal [11]
CACTCAAG | 12.5 upbm affinity estimate (log intensity, higher = more binding, comparable within an allelic series) | 12.5 upbm affinity estimate (log intensity, higher = more binding, comparable within an allelic series) | 13 upbm affinity estimate (log intensity, higher = more binding, comparable within an allelic series) | 12.4 upbm affinity estimate (log intensity, higher = more binding, comparable within an allelic series) | 11.6 upbm affinity estimate (log intensity, higher = more binding, comparable within an allelic series) | 13.5 upbm affinity estimate (log intensity, higher = more binding, comparable within an allelic series) | 13.1 upbm affinity estimate (log intensity, higher = more binding, comparable within an allelic series) | 10.5 upbm affinity estimate (log intensity, higher = more binding, comparable within an allelic series) | 12.3 upbm affinity estimate (log intensity, higher = more binding, comparable within an allelic series) |  | 
CACTTGAC | 12.9 upbm affinity estimate (log intensity, higher = more binding, comparable within an allelic series) | 12.7 upbm affinity estimate (log intensity, higher = more binding, comparable within an allelic series) | 13.1 upbm affinity estimate (log intensity, higher = more binding, comparable within an allelic series) | 12.6 upbm affinity estimate (log intensity, higher = more binding, comparable within an allelic series) | 11.9 upbm affinity estimate (log intensity, higher = more binding, comparable within an allelic series) | 13.7 upbm affinity estimate (log intensity, higher = more binding, comparable within an allelic series) | 13.3 upbm affinity estimate (log intensity, higher = more binding, comparable within an allelic series) | 11.2 upbm affinity estimate (log intensity, higher = more binding, comparable within an allelic series) | 12.9 upbm affinity estimate (log intensity, higher = more binding, comparable within an allelic series) | 12.1 upbm affinity estimate (log intensity, higher = more binding, comparable within an allelic series) | 12.2 upbm affinity estimate (log intensity, higher = more binding, comparable within an allelic series)
CCTCTTGA | 12.5 upbm affinity estimate (log intensity, higher = more binding, comparable within an allelic series) | 12.7 upbm affinity estimate (log intensity, higher = more binding, comparable within an allelic series) | 13 upbm affinity estimate (log intensity, higher = more binding, comparable within an allelic series) | 12.5 upbm affinity estimate (log intensity, higher = more binding, comparable within an allelic series) | 11.7 upbm affinity estimate (log intensity, higher = more binding, comparable within an allelic series) | 13.4 upbm affinity estimate (log intensity, higher = more binding, comparable within an allelic series) | 13.2 upbm affinity estimate (log intensity, higher = more binding, comparable within an allelic series) | 10.5 upbm affinity estimate (log intensity, higher = more binding, comparable within an allelic series) | 12.5 upbm affinity estimate (log intensity, higher = more binding, comparable within an allelic series) |  | 
CACTTAAC | 12.8 upbm affinity estimate (log intensity, higher = more binding, comparable within an allelic series) | 12.5 upbm affinity estimate (log intensity, higher = more binding, comparable within an allelic series) | 12.9 upbm affinity estimate (log intensity, higher = more binding, comparable within an allelic series) | 12.4 upbm affinity estimate (log intensity, higher = more binding, comparable within an allelic series) | 11.8 upbm affinity estimate (log intensity, higher = more binding, comparable within an allelic series) | 13.7 upbm affinity estimate (log intensity, higher = more binding, comparable within an allelic series) | 13.1 upbm affinity estimate (log intensity, higher = more binding, comparable within an allelic series) | 11.2 upbm affinity estimate (log intensity, higher = more binding, comparable within an allelic series) | 12.8 upbm affinity estimate (log intensity, higher = more binding, comparable within an allelic series) | 12.9 upbm affinity estimate (log intensity, higher = more binding, comparable within an allelic series) | 12.9 upbm affinity estimate (log intensity, higher = more binding, comparable within an allelic series)
AAGTACCC | 12.4 upbm affinity estimate (log intensity, higher = more binding, comparable within an allelic series) | 12.4 upbm affinity estimate (log intensity, higher = more binding, comparable within an allelic series) | 12.9 upbm affinity estimate (log intensity, higher = more binding, comparable within an allelic series) | 12.3 upbm affinity estimate (log intensity, higher = more binding, comparable within an allelic series) | 11.7 upbm affinity estimate (log intensity, higher = more binding, comparable within an allelic series) | 13.4 upbm affinity estimate (log intensity, higher = more binding, comparable within an allelic series) | 12.9 upbm affinity estimate (log intensity, higher = more binding, comparable within an allelic series) | 10.5 upbm affinity estimate (log intensity, higher = more binding, comparable within an allelic series) | 12.2 upbm affinity estimate (log intensity, higher = more binding, comparable within an allelic series) | 12.8 upbm affinity estimate (log intensity, higher = more binding, comparable within an allelic series) | 12.8 upbm affinity estimate (log intensity, higher = more binding, comparable within an allelic series)
ATAAGTGC | 13 upbm affinity estimate (log intensity, higher = more binding, comparable within an allelic series) | 12.7 upbm affinity estimate (log intensity, higher = more binding, comparable within an allelic series) | 13.1 upbm affinity estimate (log intensity, higher = more binding, comparable within an allelic series) | 12.6 upbm affinity estimate (log intensity, higher = more binding, comparable within an allelic series) | 12.2 upbm affinity estimate (log intensity, higher = more binding, comparable within an allelic series) | 13.8 upbm affinity estimate (log intensity, higher = more binding, comparable within an allelic series) | 13.3 upbm affinity estimate (log intensity, higher = more binding, comparable within an allelic series) | 11.4 upbm affinity estimate (log intensity, higher = more binding, comparable within an allelic series) | 12.9 upbm affinity estimate (log intensity, higher = more binding, comparable within an allelic series) | 12.9 upbm affinity estimate (log intensity, higher = more binding, comparable within an allelic series) | 13 upbm affinity estimate (log intensity, higher = more binding, comparable within an allelic series)
